# Measured values reported in PubChem BioAssay (NCATS).
# Results filed as inconclusive are left out. Activity calls are given as the source filed them. Calls come from the whole dose curve.
# Test: qHTS for identification of novel therapeutic agents for treatment of microphthalmiaassociated transcription factor (MiT) renal cell carcinoma (RCC) (AID 1963991)
# Conditions: CellTiter-Glo, 48 h; for z-score: stronger effect = lower value
# From the text: PI: Marston Linehan Ph.D.
# Urologic Oncology Branch, Center for Cancer Research (CCR)
# National Cancer Institute (NCI), National Institute of Health (NIH), Bethesda, Maryland
# MiT-Renal Cell Carcinoma (RCC) is characterized by genomic translocations involving microphthalmia-associated transcription factor (MiT) family members TFE3, TFEB, or MITF. MiT-RCC represents a specific subtype of sporadic RCC that is predominantly seen in young patients and can present with heterogeneous histological features making diagnosis challenging. Moreover, the disease biology of this aggressive cancer is poorly understood and there is no accepted standard of care therapy for patients with advanced disease. Tumor-derived cell lines have been established from human TFE3-RCC providing useful models for preclinical studies. TFE3-RCC tumor derived cell lines and their tissues of origin were characterized by IHC and gene expression analyses. An unbiased high-throughput drug screen was performed to identify novel therapeutic agents for treatment of MiT-RCC. Potential therapeutic candidates were validated in in vitro and in vivo preclinical studies. Mechanistic assays were conducted to confirm the on-target effects of drugs. The results of a high-throughput small molecule drug screen utilizing three TFE3-RCC tumor-derived cell lines identified five classes of agents with potential pharmacological efficacy, including inhibitors of phosphoinositide-3-kinase (PI3K) and mechanistic target of rapamycin (mTOR), and several additional agents, including the transcription inhibitor Mithramycin A. Upregulation of the cell surface marker GPNMB, a specific MiT transcriptional target, was confirmed in TFE3-RCC and evaluated as a therapeutic target using the GPNMB-targeted antibody-drug conjugate CDX-011. […] The results of the high-throughput drug screen and validation studies in TFE3-RCC tumor-derived cell lines have provided in vitro and in vivo preclinical data supporting the efficacy of the PI3K/mTOR inhibitor.
# SEQUENCE No. (e.g., 1, 2, 3, etc.); […] (e.g., Cells, Incubation, Reagent, etc.); VALUE; DESCRIPTION.
# 1; Cells; 3 uL; white, solid-bottom Grenier assay plate.
# 2; Compounds; 23 nL; Kalypsis pin-tool (Wako USA).
# 3; Incubation; 48 hr; 37 C, 5% CO2, 95% humidity.
# 4; Reagent; 3 uL; CellTiter-Glo reagent (Promega).
# 5; Incubation; 15 min; room temperature.
# 6; Detection; Luminescence; ViewLux plate reader (PerkinElmer).
# NOTES (numbers refer to Sequence numbers above)
# 1. Quantitative high-throughput screening (qHTS) of 1912 pharmacologically defined small molecule compounds was conducted on three TFE3-fusion cell lines bearing three different fusion partners (UOK109, UOK124, UOK145). Briefly, 500 cells in complete growth media were plated into white, solid-bottom, 1536-well tissue culture treated plates (Grenier Cat. 789173-F) using a Multidrop Combi cassette dispenser.
# 2. Twenty-three nanoliter of 1912 pharmacologically defined small molecule compounds of the NCATS Mechanism Interrogation PlatE (MIPE) version 4.0 were added to each assay plate using a Pintool Dispenser (Wako) equipped with 1536 pin head.
# 3. Plates were covered with stainless steel gasketed lids and incubated for 48 hours at standard cell culture conditions.
# 4. Viability was assessed by adding 3uL of CellTiter-Glo detection reagent (Promega).
# 5. Plates were covered with gasket lids and incubated for 15 minutes at room temperature.
# 6. Luminescence was measured on a ViewLux plate reader (PerkinElmer). Post-screen data processing used DMSO controls as 100% viability and empty wells as 0% viability and dose response curve fitting was done for all 11 concentrations for each compound.
# [1] = TFE3-RCC UOK109 viability, measured here: UOK109 Z-AUC
# [2] = TFE3-RCC viability, measured here: UOK124 Z-AUC
# [3] = TFE3-RCC viability, measured here: UOK145 Z-AUC
# Potency is the fitted concentration of half-maximal effect.
Structure (SMILES),Potency (TFE3-RCC UOK109 viability),z-score [1],z-score [2],z-score [3]
Cc1ccccc1-n1c(Cn2cnc3c(N)ncnc32)nc2cccc(C)c2c1=O,235 nM (active),-2.22,-1.13,-1.88
CC(C)(O)C=CC(=O)[C@](C)(O)[C@H]1[C@H](O)C[C@]2(C)[C@@H]3CC=C4[C@@H](C=C(O)C(=O)C4(C)C)[C@]3(C)C(=O)C[C@@]12C,83.3 nM (active),-3.73,-2.29,-2.28
COc1ccc2c(c1)[C@]13CCCCC1C(C2)N(C)CC3 (stereo partly specified),–,-0.129,0.851,0.444
CCC(=O)OC1CCC2C3CCC4=CC(=O)CC[C@@]4(C)C3CC[C@]12C (stereo partly specified),–,0.231,0.282,-0.0668
CCCC[N+]1(C)[C@H]2CC(OC(=O)[C@H](CO)c3ccccc3)C[C@H]1[C@H]1O[C@H]12 (stereo partly specified),–,0.529,0.336,0.453
COc1cccc2c1[C@]13CCN(CC4CC4)[C@H](C2)[C@]1(OC)CCC(=O)C3,–,0.6,0.387,0.213
Oc1ccc2c3c1O[C@H]1c4[nH]c5c(c4C[C@@]4(O)[C@@H](C2)N(CC2CC2)CC[C@]314)C[C@@]1(O)[C@H]2Cc3ccc(O)c4c3[C@@]1(CCN2CC1CC1)[C@H]5O4,–,0.682,0.462,0.385
CCOP(=O)(OCC)C(C)NC(=O)N(CCCl)N=O (stereo unspecified),–,0.0132,-0.441,0.402
C[C@@H]1[C@H](O)[C@@H](C)C=CC=CCCC=CC=CC=CC=C[C@H](O[C@H]2O[C@@H](C)[C@H](O)[C@@H](N)[C@@H]2O)CC2O[C@](O)(C[C@@H](O)[C@H](O)CC[C@@H](O)C[C@@H](O)C[C@@H](O)CC(=O)O[C@H]1C)C[C@H](O)[C@H]2C(=O)O,–,0.777,0.659,-1.57
COc1ccc(CC2NCCc3cc(OC)c(OC)cc32)cc1OC (stereo unspecified),–,0.368,0.055,0.8
Clc1ccccc1C(c1ccccc1)(c1ccccc1)n1cccn1,–,-0.446,0.841,-1.28
NC1=NC(=O)N2CC12 (stereo unspecified),–,0.952,1.24,1.15
CC(O)=C(C#N)C(=O)Nc1cc(Br)ccc1Br,–,0.277,0.279,0.63
